Active and inactive are the calls of the source.
Experiments:
[1] = binders of probe aFSTL3 on microarray, primary screen, stem cell growth factor project, biochemical, small-molecule microarray, fluorescence 635/667 (AID 1064); settings: higher = more signal;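 note: measures binding of the biotinylated anti-FSTL3 antibody to printed compounds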
[2] = binders from COS7 lysate, DM2A8 probe, primary screen, torsin A project, cell lysate, small-molecule microarray, fluorescence 635/667 (AID 1065); settings: higher = more signal, COS7 lysate expressing mutant human TOR1A
[3] = binders of probe aFGF2 on microarray, primary screen, stem cell growth factor project, biochemical, small-molecule microarray, fluorescence 635/667 (AID 1067); settings: higher = more signal;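 note: measures binding of biotinylated aFGF2 protein to printed compounds on slides; z-score merges feature fluorescence and signal-to-noise across triplicate slides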
[4] = binders of probe aFGF10 on microarray, primary screen, stem cell growth factor project, biochemical, small-molecule microarray, fluorescence 635/667 (AID 1071); settings: higher = more signal;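 note: score merges 667 nm spot intensity and signal to noise from triplicate slides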
[5] = molecular target: Neurogenic locus notch homolog protein 2 (Homo sapiens) (UniProt Q04721); assay: Notch2 binders on small-molecule microarrays, primary screen, biochemical, small-molecule microarray, 635 nm fluorescence, stem cell growth factors (AID 1073); settings: Notch2 binding, higher = more signal
Chain of Neurogenic locus notch homolog protein 2 (Homo sapiens) (Q04721 whole entry, looked up, canonical isoform): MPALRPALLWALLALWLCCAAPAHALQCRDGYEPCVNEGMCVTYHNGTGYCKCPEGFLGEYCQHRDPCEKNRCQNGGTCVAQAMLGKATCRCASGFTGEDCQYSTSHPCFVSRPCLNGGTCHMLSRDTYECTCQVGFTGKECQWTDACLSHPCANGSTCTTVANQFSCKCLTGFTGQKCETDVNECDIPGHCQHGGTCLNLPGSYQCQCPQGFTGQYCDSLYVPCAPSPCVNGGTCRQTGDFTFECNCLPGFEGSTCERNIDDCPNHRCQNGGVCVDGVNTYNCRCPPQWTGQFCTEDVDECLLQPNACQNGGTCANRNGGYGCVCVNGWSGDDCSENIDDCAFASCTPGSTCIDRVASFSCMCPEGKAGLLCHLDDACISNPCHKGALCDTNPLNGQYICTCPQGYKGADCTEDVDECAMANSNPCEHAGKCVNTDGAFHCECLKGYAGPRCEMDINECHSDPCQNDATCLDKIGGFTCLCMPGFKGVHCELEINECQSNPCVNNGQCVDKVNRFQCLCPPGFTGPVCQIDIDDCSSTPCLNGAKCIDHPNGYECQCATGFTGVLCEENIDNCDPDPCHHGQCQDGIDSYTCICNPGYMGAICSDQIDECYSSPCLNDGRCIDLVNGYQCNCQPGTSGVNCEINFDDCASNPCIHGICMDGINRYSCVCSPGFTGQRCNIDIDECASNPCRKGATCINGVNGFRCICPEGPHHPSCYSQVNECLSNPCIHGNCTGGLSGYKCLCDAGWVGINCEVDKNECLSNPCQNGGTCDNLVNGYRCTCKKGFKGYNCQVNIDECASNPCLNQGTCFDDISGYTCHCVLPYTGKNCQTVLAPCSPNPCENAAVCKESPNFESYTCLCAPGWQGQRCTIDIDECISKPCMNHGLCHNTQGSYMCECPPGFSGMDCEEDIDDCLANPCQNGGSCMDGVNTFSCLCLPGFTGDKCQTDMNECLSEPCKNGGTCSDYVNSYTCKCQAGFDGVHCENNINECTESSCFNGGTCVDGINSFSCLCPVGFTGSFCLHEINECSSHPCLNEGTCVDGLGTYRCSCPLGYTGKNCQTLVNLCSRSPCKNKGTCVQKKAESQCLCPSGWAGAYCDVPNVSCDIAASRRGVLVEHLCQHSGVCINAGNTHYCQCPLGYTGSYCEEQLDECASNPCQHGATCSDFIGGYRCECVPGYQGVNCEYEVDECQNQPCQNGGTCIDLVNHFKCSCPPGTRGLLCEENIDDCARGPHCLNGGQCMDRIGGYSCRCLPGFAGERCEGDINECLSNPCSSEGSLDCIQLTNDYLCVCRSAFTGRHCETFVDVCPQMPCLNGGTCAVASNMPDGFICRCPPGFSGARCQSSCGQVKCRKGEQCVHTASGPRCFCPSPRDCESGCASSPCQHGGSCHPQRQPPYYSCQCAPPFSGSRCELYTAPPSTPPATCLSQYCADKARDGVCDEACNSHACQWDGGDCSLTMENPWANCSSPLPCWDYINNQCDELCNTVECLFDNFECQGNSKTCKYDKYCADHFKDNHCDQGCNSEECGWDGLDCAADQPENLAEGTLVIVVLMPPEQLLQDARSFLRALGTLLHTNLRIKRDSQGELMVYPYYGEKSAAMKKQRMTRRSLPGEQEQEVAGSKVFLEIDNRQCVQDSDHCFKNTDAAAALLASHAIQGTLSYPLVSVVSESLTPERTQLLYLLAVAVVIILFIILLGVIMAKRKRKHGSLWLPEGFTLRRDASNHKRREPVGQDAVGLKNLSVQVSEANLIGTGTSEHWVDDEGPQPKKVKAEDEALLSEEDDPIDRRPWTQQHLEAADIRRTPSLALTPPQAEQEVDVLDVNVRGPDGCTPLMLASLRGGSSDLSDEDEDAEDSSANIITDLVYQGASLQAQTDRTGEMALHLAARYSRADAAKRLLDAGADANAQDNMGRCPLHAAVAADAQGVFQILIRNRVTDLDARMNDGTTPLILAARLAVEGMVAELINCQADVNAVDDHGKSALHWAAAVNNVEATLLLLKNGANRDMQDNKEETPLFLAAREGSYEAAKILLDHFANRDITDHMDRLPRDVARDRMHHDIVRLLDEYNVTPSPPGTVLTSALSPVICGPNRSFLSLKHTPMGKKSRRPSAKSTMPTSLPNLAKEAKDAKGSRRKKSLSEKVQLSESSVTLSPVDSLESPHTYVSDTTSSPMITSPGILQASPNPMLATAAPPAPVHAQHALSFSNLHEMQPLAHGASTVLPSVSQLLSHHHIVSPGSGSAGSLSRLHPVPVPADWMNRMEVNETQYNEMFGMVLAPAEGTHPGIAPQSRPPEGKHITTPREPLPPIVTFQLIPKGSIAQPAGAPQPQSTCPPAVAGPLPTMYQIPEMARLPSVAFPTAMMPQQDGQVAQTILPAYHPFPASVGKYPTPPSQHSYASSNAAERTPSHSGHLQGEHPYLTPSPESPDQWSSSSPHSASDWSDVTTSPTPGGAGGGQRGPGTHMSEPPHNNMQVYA

[6] = molecular target: Pro-neuregulin-1, membrane-bound isoform (Homo sapiens) (UniProt Q02297); assay: NRG1 binders on small-molecule microarrays, primary screen, psychiatric disease protein project, biochemical, small-molecule microarray, fluorescence 635/667 (AID 1075); settings: NRG1 binding, 635 nm fluorescence, higher = more signal;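 note: score combines 667 nm spot fluorescence with signal to noise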
Chain of Pro-neuregulin-1, membrane-bound isoform (Homo sapiens) (Q02297 whole entry, looked up, the tested form may be a part, canonical isoform): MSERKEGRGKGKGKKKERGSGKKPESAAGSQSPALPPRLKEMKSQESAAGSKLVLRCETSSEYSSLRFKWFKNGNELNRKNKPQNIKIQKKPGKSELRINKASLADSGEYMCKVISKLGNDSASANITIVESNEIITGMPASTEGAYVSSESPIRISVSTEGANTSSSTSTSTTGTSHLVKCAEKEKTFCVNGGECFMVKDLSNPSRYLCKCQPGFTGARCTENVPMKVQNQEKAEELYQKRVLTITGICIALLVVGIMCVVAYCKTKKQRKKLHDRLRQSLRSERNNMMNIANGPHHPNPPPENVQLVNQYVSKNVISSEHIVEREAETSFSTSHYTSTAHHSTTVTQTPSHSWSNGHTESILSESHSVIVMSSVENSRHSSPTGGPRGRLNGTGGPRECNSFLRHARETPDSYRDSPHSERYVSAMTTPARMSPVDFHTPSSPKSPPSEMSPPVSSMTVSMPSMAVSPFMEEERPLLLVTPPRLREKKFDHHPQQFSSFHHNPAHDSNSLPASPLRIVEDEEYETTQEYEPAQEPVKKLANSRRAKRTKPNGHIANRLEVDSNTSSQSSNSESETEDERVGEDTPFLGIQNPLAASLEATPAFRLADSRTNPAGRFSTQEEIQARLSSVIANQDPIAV

[7] = system: Neuregulin-1 EGF-like domain; assay: binders of neuregulin-1 EGF-like domain, primary screen, biochemical, small-molecule microarray, 635 nm fluorescence (AID 1081); settings: small-molecule microarray binding, higher = more signal;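 note: binding of the protein to compounds printed on small-molecule microarray slides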
[8] = FRG1 promoter luciferase signal modulators, primary screen, FRG1 inhibition for FSHD, cell-based, C2C12 myotubes, firefly/Renilla luciferase, luminescence (AID 1084); settings: higher = more signal, called active from +8 up or from −8 down
[9] = binders of probe aFST on microarray, primary screen, stem cell growth factor project, biochemical, small-molecule microarray, fluorescence 635/667 (AID 1086); settings: higher = more signal;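 note: score merges 667 nm fluorescence with signal-to-noise of each printed compound spot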
[10] = binders of probe aHhip on microarray, primary screen, stem cell growth factor project, biochemical, small-molecule microarray, fluorescence 635/667 (AID 1087); settings: higher = more signal;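 note: score merges spot fluorescence at 667nm with spot signal to noise ratio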

Row | SMILES | composite z-score [1] | composite z-score [2] | composite z-score [3] | composite z-score [4] | composite z-score [5] | composite z-score [6] | composite z-score [7] | z-score [8] | composite z-score [9] | composite z-score [10]
1 | C=Cc1ccc([C@H]2N[C@H](C(=O)O)CC[C@@H]2C)cc1 | -0.372 | 0.056 | -0.156 | 0.145 | -0.226 | -0.284 | 0.564 | 1.35 (inactive) | -0.0301 | 0.0399
2 | C[C@@H]1CC[C@H]2C(=O)O[C@@H](Cc3ccccc3)CN2[C@H]1c1ccc(Br)cc1 | -0.395 | 0.207 | -0.185 | -0.112 | 0.526 | 0.649 | 0.408 | -0.205 (inactive) | 0.384 | -0.201
3 | CCOC(=O)NN=C1C[C@@H](O)[C@@H](O)[C@@H]2[C@@H]3C(=O)N([C@@H](C)c4ccccc4)C(=O)[C@@H]3CC[C@@H]12 | -0.291 | 2.08 | -0.0934 | 0.393 | 0.601 | -0.133 | 0.11 | 0.696 (inactive) | 0.517 | -0.0994
4 | COc1ccc(O[C@@H]2[C@H](O)CO[C@H]2C=Cc2ccccc2)cc1 | -0.323 | 0.26 | -0.113 | 0.649 | -0.625 | 0.0515 | -0.839 | -1.39 (inactive) | -0.367 | -0.0994
5 | CCOC(=O)[C@H](CC(C)C)NC(=O)CCC1CC(OC(=O)NCc2cccc3ccccc23)CC2(CCCC(COC(=O)NCCOC)O2)O1 (stereo not given in full) | -0.56 | 0.071 | -0.0216 | 0.482 | 1.36 | 1.27 | 0.931 | -0.0725 (inactive) | 0.754 | -0.214
6 | CCOC(=O)[C@H](Cc1ccccc1)NC(=O)CCC1CC(OC(=O)NCc2cccc3ccccc23)CC2(CCCC(COC(=O)NCCC(C)C)O2)O1 (stereo not given in full) | -0.499 | 0.283 | -0.0895 | 0.0687 | -0.756 | -0.348 | 0.751 | 1.41 (inactive) | -0.219 | -0.0994
7 | CCOC(=O)[C@H](Cc1ccccc1)NC(=O)CCC1CC(OC(=O)NCCc2ccc(F)cc2)CC2(CCCC(COC(=O)NCCOC)O2)O1 (stereo not given in full) | -0.584 | 0.114 | -0.0291 | 0.868 | 1.04 | 0.326 | 1.11 | 0.753 (inactive) | 0.169 | -0.248
8 | CC(CCN1CCc2nc(-c3ccccc3)c(-c3ccccc3)cc2C1)=NOC[C@@H](O)[C@H]1O[C@@H]2OC(C)(C)O[C@@H]2[C@H]1O | -0.621 | 0.59 | -0.085 | 0.455 | 0.331 | 0.609 | 0.676 | 1.54 (inactive) | 0.319 | 0.0139
9 | CC(C)=CCCC(C)=CCON=C1C[C@@H](O)[C@@H](O)[C@@H]2[C@@H]3C(=O)N(c4ccc(F)cc4F)C(=O)[C@@H]3CC[C@@H]12 | -0.245 | 0.87 | -0.116 | 0.546 | -0.205 | 0.895 | 0.314 | 0.656 (inactive) | 0.356 | 0.0505
10 | O=C1C=C[C@@H](O)[C@@H]2[C@@H]3C(=O)N(c4ccc(F)cc4F)C(=O)[C@@H]3CC[C@@H]12 | -0.298 | 0.55 | -0.0493 | 0.547 | 0.611 | 0.12 | 0.384 | -0.996 (inactive) | 0.142 | -0.0994
11 | CO[C@H]1COC(=O)CCC[C@@H](C)[C@H](OC)COC(=O)[C@@H](C)NC(=O)CC=C[C@@H]1C | -0.467 | 2.11 | -0.235 | -0.0534 | -0.314 | -0.523 | -0.723 | 0.947 (inactive) | 0.0835 | -0.0994
12 | CCCCC#C[C@@H]1C=C[C@H](Oc2cc(OC)c(OC)c(OC)c2)[C@@H](COC(=O)OCC)O1 | -0.682 | -0.0561 | -0.116 | -0.0152 | -0.526 | -0.158 | -0.365 | -0.214 (inactive) | -0.311 | 0.141
13 | CC(C)=CCCC(C)=CCON=C1C[C@@H](O)[C@@H](O)[C@@H]2[C@@H]3C(=O)N(c4cccc(Oc5ccccc5)c4)C(=O)[C@@H]3CC[C@@H]12 | -0.473 | -0.314 | -0.0962 | 0.341 | 0.521 | 0.938 | 0.972 | 0.508 (inactive) | 0.34 | -0.0994
14 | C#CCCCON=C1C[C@@H](O)[C@@H](O)[C@@H]2[C@@H]3C(=O)N(C(C)(C)C)C(=O)[C@@H]3CC[C@@H]12 | 2.02 | 0.0189 | -0.0468 | -0.0755 | -0.707 | -0.107 | -0.117 | -0.305 (inactive) | 0.987 | -0.0645
15 | COc1ccc(O[C@H]2C=C[C@@H](c3ccccc3)O[C@@H]2CON=C(C)C)cc1 | 0.332 | -0.0694 | 0.0333 | -0.531 | -0.286 | 0.112 | -0.0241 | 0.359 (inactive) | -0.195 | 0.107
16 | CCc1cc2c(nc1CC)CCN(CCC(C)=NOC[C@H]1O[C@H](c3ccccc3)C=C[C@@H]1Oc1ccc(OC)cc1)C2 | 0.0529 | 0.732 | -0.178 | -0.147 | -0.391 | 0.121 | 0.734 | 1.39 (inactive) | 0.0567 | 0.12
17 | C=C(C)C(=O)OCC1CN2[C@@H](CC[C@@H](C)[C@@H]2c2ccc(Br)cc2)C(=O)O1 (stereo not given in full) | -0.393 | 0.0802 | -0.15 | 0.2 | 0.331 | -0.0076 | 0.546 | 1.11 (inactive) | 0.444 | -0.21
18 | COC(=O)CC=C[C@H](C)[C@@H](OCc1cccc(Br)c1)[C@@H](C)[C@H](OC)C1CCCCC1 | -0.191 | 0.451 | -0.245 | 0.106 | -0.723 | 0.419 | -0.3 | 1.23 (inactive) | -0.118 | 0.0024
19 | COc1ccc(COC(=O)NN=C2C[C@@H](O)[C@@H](O)[C@@H]3[C@@H]4C(=O)N(Cc5ccccc5)C(=O)[C@@H]4CC[C@H]23)cc1 | 1.51 | 0.111 | -0.0574 | 0.009 | -0.234 | -0.318 | -0.411 | 0.319 (inactive) | 1.39 | -0.284
20 | COc1cccc([C@H]2Oc3ccc(OC)cc3C(=NO[C@@H](C)c3cn([C@H](CO)Cc4ccccc4)nn3)[C@@H]2O)c1 | -0.234 | -0.346 | -0.133 | 0.226 | -0.188 | 0.428 | -0.123 | 0.213 (inactive) | 0.105 | -0.134
21 | C[C@H]1Cc2c(COc3ccccc3)nc3c(c2CO1)CN(CCOc1ccccc1)CC3 | -0.762 | 0.665 | -0.0468 | 0.503 | 1.28 | 0.455 | 0.794 | -1.16 (inactive) | 0.0632 | -0.174
22 | COC(=O)[C@H](C)NC(=O)CCC1CC(OC(=O)NCc2ccc3c(c2)OCO3)CC2(CCCC(COC(=O)NCCc3ccccc3OC)O2)O1 (stereo not given in full) | -0.587 | 0.172 | -0.171 | 0.16 | 0.138 | 0.597 | 0.751 | 1.06 (inactive) | -0.17 | 0.0274
23 | CCOC(=O)[C@H](CC(C)C)NC(=O)CCC1CC(OC(=O)NCc2cccc3ccccc23)CC2(CCCC(COC(=O)NCC3CCCCC3)O2)O1 (stereo not given in full) | -0.338 | 0.194 | -0.0744 | 0.54 | 0.763 | 0.589 | 0.907 | 0.791 (inactive) | 0.615 | 0.0623
24 | C=CC1=C[C@H](O)[C@@H]2O[C@@H]2C12OCCCO2 | -0.0605 | 0.2 | -0.204 | 0.206 | 0.0754 | 0.122 | 0.35 | 0.293 (inactive) | -0.136 | 0.0274
25 | Cc1cc2c(nc1C)CCCCN2CC(C)ON=C[C@@H](C)[C@H](OCc1ccccc1)C(C)C (stereo not given in full) | -0.0674 | -0.777 | -0.307 | -1.05 | -1.38 | -0.317 | -0.366 | -0.154 (inactive) | -0.514 | -0.0994
26 | C#CCCCON=C1C[C@@H](O)[C@@H](O)[C@@H]2[C@@H]3C(=O)N(c4cccc(Oc5ccccc5)c4)C(=O)[C@@H]3CC[C@H]12 | -0.2 | 0.744 | -0.129 | -0.264 | -0.87 | 0.248 | 0.425 | 1.2 (inactive) | -0.464 | -0.0193
27 | COC(=O)CC=C[C@@H](C)[C@@H](C=NOCC[C@@H]1C=C[C@H](OC(C)=O)[C@@H](COC(C)=O)O1)OC | -0.413 | 0.174 | 0.0144 | 0.502 | 0.193 | -0.0568 | 0.813 | 0.799 (inactive) | 0.0492 | 0.0053
